Results: PubChem BioAssay (NCATS)
Where “and” joins values, the source holds several entries; their conditions need not be identical. Equal entries are not always repeated. Records with an inconclusive call do not appear. Calls of active or inactive are those of the source. Calls come from the whole dose curve; as a rule, active = well fitted activation curve with a large enough effect; inconclusive = small, poorly fitted or top-dose-only effect; inactive = no such curve, though single readings can be large or run the other way.

Each compound was assayed against Cellular tumor antigen p53 (Homo sapiens) (UniProt P04637) (assay: Primary qHTS for small molecule compounds that upregulate eGFP-tagged delta133p53alpha (in N-terminal) cells. (AID 2060322;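 note: series mostly up to about 56 µM; 0% = DMSO vehicle and 100% = reference activator; nearly all actives have a fitted effect of over 75% in size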)). Conditions: NCI-H358 eGFP-delta133p53alpha fluorescence, 24 h; activation: active compounds read high.
Chain of Cellular tumor antigen p53 (Homo sapiens) (P04637 whole entry, looked up): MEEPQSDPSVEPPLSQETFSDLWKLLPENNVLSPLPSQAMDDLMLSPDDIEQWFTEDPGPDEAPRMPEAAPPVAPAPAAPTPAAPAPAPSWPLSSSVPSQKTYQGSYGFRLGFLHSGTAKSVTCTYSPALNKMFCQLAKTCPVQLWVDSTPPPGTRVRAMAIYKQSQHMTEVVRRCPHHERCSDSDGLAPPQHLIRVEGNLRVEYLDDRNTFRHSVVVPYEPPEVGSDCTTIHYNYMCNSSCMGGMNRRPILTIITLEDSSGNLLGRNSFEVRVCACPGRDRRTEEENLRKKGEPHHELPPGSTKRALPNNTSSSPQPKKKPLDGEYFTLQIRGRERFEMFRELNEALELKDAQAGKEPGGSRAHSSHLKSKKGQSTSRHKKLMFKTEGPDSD
In short: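 NCI-H358 cells pre-induced 24 h with 10 ng/ml doxycycline to express N-terminal eGFP-delta133p53alpha, then dosed 24 h at 37C without doxycycline; fixed, Hoechst-stained, GFP intensity by laser scanning cytometry, normalized to DMSO (0%) and 57.5 uM 5-azacytidine (100%).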

Row | Structure (SMILES) | activation
1 | CC(O)Cn1cnc2c1c(=O)n(C)c(=O)n2C (centres undefined) | 26.6% (inactive)
2 | COC(=O)N[C@H](C(=O)N[C@@H](Cc1ccccc1)[C@@H](O)CN(Cc1ccc(-c2ccccn2)cc1)NC(=O)[C@@H](NC(=O)OC)C(C)(C)C)C(C)(C)C | -2.82% (inactive) and 23.4% (inactive)
3 | CN1CCN(C(=O)C2CCCCC2)CC1 | -11.7% (inactive)
4 | COC(=O)c1cc(Cl)c(NC(C)=O)cc1OC | 11.9% (inactive)
5 | CN(CC=CC#CC(C)(C)C)Cc1cccc2ccccc12 | 36.7% (inactive)
6 | O=C(c1ccc(F)c(F)c1Nc1ccc(I)cc1F)N1CC(O)([C@H]2CCCCN2)C1 | 17.1% (inactive)
7 | CCCCCCCCCCC(CO)CCCCCCCC (centres undefined) | 16.4% (inactive)
8 | COc1cc(C(=S)N2CCOCC2)cc(OC)c1OC | -16.4% (inactive)
9 | C[C@H](Cn1cnc2c(N)ncnc21)OCP(=O)(O)O | 61.4% (inactive)
10 | C[C@]12CC[C@H](O)CC1=CC[C@@H]1[C@H]2CC[C@]2(C)C(c3cccnc3)=CC[C@H]12 | -11.6% (inactive)
11 | O=C(CN1CCNCC1)NC1CCCCC1 | 7.53% (inactive)
12 | CCCCC(=O)OCC(=O)[C@H]1[C@H](C)C[C@H]2[C@@H]3C[C@H](F)C4=CC(=O)C=C[C@]4(C)[C@@]3(F)[C@@H](O)C[C@@]21C | -6.21% (inactive)
13 | Cc1cc(C)cc(OCC2CNC(=O)O2)c1 (centres undefined) | -11.9% (inactive)
14 | CC1CCCCN1CCCOC(=O)c1ccc(OC2CCCCC2)cc1 (centres undefined) | -7.53% (inactive)
15 | C=CC1=C(C(=O)O)N2C(=O)[C@@H](NC(=O)C(=NO)c3csc(N)n3)[C@H]2SC1 | -4.61% (inactive)
16 | CCC(CC)(CC(=O)Nc1cccc(/C=C/c2nc(C3CCC3)cs2)c1)C(=O)O | 24.3% (inactive)
17 | COC(=O)C(c1ccccc1Cl)N1CCc2sccc2C1 (centres undefined) | 10.7% (inactive)
18 | CC(C(=O)O)c1ccc(C(=O)c2cccs2)cc1 (centres undefined) | 9.21% (inactive)
19 | O=C(O)Cn1cnnn1 | -6.21% (inactive)
20 | Cc1ccsc1/C=C/C1=NCCCN1C | -2.51% (inactive)

Row | Structure (SMILES) | activation
21 | CCC(=O)OCC(=O)[C@@]1(OC(=O)CC)[C@@H](C)C[C@@H]2[C@H]3CCC4=CC(=O)C=C[C@]4(C)[C@@]3(F)[C@@H](O)C[C@@]21C | 3.16% (inactive)
22 | CN1[C@H]2CC(OC(=O)[C@@H](CO)c3ccccc3)C[C@H]1[C@H]1O[C@H]12 (some centres undefined) | 6.53% (inactive)
23 | O=c1[nH]c(=O)c2ccccc2o1 | -12.6% (inactive)
24 | [O-][n+]1cccc(/C(Cl)=N/OC[C@@H](O)CN2CCCCC2)c1 | -6.69% (inactive)
25 | CON=C(C(=O)N[C@@H]1C(=O)N2C(C(=O)O)=C(Cn3ccc(=N)n3CCO)CS[C@H]12)c1csc(N)n1 | 23.9% (inactive)
26 | CCc1ccc(C=C2SC(=S)NC2=O)cc1 | 32.5% (inactive)
27 | Cc1c(Cl)cccc1Nc1ccccc1C(=O)O | 8.47% (inactive)
28 | Cc1cccc(C)c1NC(=O)c1cc(S(N)(=O)=O)c(Cl)cc1O | -9.21% (inactive)
29 | COc1ccc(C(=O)NCc2ccc(OCCN(C)C)cc2)cc1OC | -28.8% (inactive)
30 | CCOc1c(N2CCOCC2)cnn(C)c1=O | -4.18% (inactive)
31 | N#CC(=C1Nc2ccccc2S1)c1ccnc(OCc2ccc(CN3CCOCC3)cc2)n1 | -32.5% (inactive)
32 | N#CC(=C(N)Sc1ccc(N)cc1)c1ccccc1C(F)(F)F | 19.5% (inactive)
33 | OCC(CO)N[C@H]1C[C@](O)(CO)[C@@H](O)[C@H](O)[C@H]1O | -11.7% (inactive)
34 | COc1ccc2nc(NC(=O)Nc3ccccc3)sc2c1 | -19.8% (inactive)
35 | CCN(CCCCOC(=O)c1ccc(OC)c(OC)c1)C(C)Cc1ccc(OC)cc1 (centres undefined) | -6.69% (inactive)
36 | O=C(O)CCc1nc2ccccc2[nH]1 | 0.565% (inactive)
37 | CCCCCN=C(N)NN=Cc1c[nH]c2ccc(OC)cc12 | 31% (inactive)
38 | COC(=O)CCCCC(CCSS/C(CCO)=C(\C)N(C=O)Cc1cnc(C)nc1N)SC(C)=O (centres undefined) | 10% (inactive)
39 | Cc1cc(O)c(C(C)C)cc1Cl | -0.565% (inactive)
